Targets with a hit are over-represented here; the source holds about 7,900 in all. About 0.6% of all pairs of compound and target were hits.
Tests used:
Assay in all cases: log2 fold change, soluble protein after heating vs DMSO (PISA); higher = thermal stabilisation; K562 cells, 10 uM, 30 min; active = over 0.2 and 3.5 SD of the protein, either way, in both replicates (recomputed)
[1] = compound: CS(=O)(=O)c1ccc(-c2cnc(N)c(C(=O)Nc3ccccc3)n2)cc1
Outline: (§1)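 Soluble protein was defined as the supernatant after 21,000xg for 90 min. It came from K562 cells at 2×10^6 cells/mL given 10 μM compound for 30 min, heated in aliquots for 3 min across 48°C-58°C, pooled, and extracted in PBS with 0.5% NP-40 at 4°C, and was quantified by TMTpro 16plex LC-MS/MS with equalised channel sums. Thermal stability against control samples, from duplicates, is reported as log2 fold change.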

[2] = compound: C[C@@H](Oc1cc(-c2cnn(C3CCNCC3)c2)cnc1N)c1c(Cl)ccc(F)c1Cl [crizotinib]
Outline: as §1

[3] = compound: C[C@@H]1COCCN1C2=NC(=NC(=C2)C3(CC3)S(=O)(=O)C)C4=C5C=CNC5=CC=C4
Outline: as §1

[4] = compound: C[C@H](C1=CC=C(C=C1)C(=O)NC2=C3C=CNC3=NC=C2)N
Outline: as §1

[5] = compound: C[C@H](Nc1ncnc2nc[nH]c12)c1cc2cccc(Cl)c2c(=O)n1-c1ccccc1 [duvelisib]
Outline: as §1

[6] = compound: Cc1cc(Nc2cc(CN3CCOCC3)c3nc(C)c(Cc4ccc(Cl)cc4F)n3n2)n[nH]1 [gandotinib]
Outline: as §1

[7] = compound: Cc1cc(Nc2cc(N3CCN(C)CC3)nc(Sc3ccc(NC(=O)C4CC4)cc3)n2)n[nH]1 [tozasertib]
Outline: as §1

[8] = compound: Cc1cc(SCc2sc(-c3ccc(C(F)(F)F)cc3)nc2C)ccc1OCC(=O)O
Outline: as §1

[9] = compound: Cc1ccc(-n2nc(C(C)(C)C)cc2NC(=O)Nc2ccc(OCCN3CCOCC3)c3ccccc23)cc1 [doramapimod]
Outline: as §1

[10] = compound: Cc1ccc(NC(=O)c2ccc(CN3CC[C@H](N(C)C)C3)c(C(F)(F)F)c2)cc1Nc1nccc(-c2cncnc2)n1 [bafetinib]
Outline: as §1

[11] = compound: Cc1cccc(CC(=O)N2CCc3c2ccc(-c2cn(C)c4ncnc(N)c24)c3F)n1
Outline: as §1

[12] = compound: Cc1cn(-c2cc(NC(=O)c3ccc(C)c(Nc4nccc(-c5cccnc5)n4)c3)cc(C(F)(F)F)c2)cn1 [nilotinib]
Outline: as §1

[13] = compound: Cc1nc(Nc2n[nH]c3c2CN(C(=O)N[C@H](CN(C)C)c2ccccc2)C3(C)C)c2sccc2n1
Outline: as §1

[14] = compound: Cc1nc(Nc2ncc(C(=O)Nc3c(C)cccc3Cl)s2)cc(N2CCN(CCO)CC2)n1 [dasatinib]
Outline: as §1

[15] = compound: Cc1ncc(-c2ccnc(Nc3ccc(S(C)(=O)=O)cc3)n2)n1C(C)C
Outline: as §1

[16] = compound: Cn1cc(-c2ccc3c(c2)CCN3C(=O)Cc2cccc(C(F)(F)F)c2)c2c(N)ncnc21
Outline: as §1

[17] = compound: Cn1cncc1[C@@](N)(c1ccc(Cl)cc1)c1ccc2c(c1)c(-c1cccc(Cl)c1)cc(=O)n2C [tipifarnib]
Outline: as §1

[18] = compound: FC(F)(F)c1ccc(/C=C/c2nc(COc3ccc(CCCCn4ccnn4)cc3)co2)cc1 [mubritinib]
Outline: as §1

[19] = compound: Cc1ccc(C(=O)N(CCCN)[C@@H](c2nc3cc(Cl)ccc3c(=O)n2Cc2ccccc2)C(C)C)cc1 [ispinesib]
Outline: as §1

[20] = compound: Cn1cc(-c2ccc3nnc(C(F)(F)c4ccc5ncccc5c4)n3n2)cn1
Outline: as §1

Measured: log2 fold change

CMTM3 (UniProt Q96MX0)
UniProt Q96MX0, sequence (Q96MX0 whole entry, looked up): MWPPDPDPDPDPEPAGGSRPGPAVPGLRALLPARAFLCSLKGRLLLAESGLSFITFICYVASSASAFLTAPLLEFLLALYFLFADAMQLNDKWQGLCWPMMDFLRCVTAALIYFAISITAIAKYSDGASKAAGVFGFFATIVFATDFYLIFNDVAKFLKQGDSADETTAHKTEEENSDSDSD
inactive: [1] 0.063 | [2] -0.007 | [3] -0.002 | [4] -0.133 | [5] 0.028 | [6] 0.132 | [7] -0.026 | [8] -0.102 | [9] -0.065 | [10] 0.05 | [11] -0.078 | [12] -0.056 | [13] -0.007 | [14] 0.017 | [15] 0.013 | [16] 0.05 | [17] 0.098 | [18] -0.052

COG2 (UniProt Q14746)
UniProt Q14746, sequence (Q14746 whole entry, looked up): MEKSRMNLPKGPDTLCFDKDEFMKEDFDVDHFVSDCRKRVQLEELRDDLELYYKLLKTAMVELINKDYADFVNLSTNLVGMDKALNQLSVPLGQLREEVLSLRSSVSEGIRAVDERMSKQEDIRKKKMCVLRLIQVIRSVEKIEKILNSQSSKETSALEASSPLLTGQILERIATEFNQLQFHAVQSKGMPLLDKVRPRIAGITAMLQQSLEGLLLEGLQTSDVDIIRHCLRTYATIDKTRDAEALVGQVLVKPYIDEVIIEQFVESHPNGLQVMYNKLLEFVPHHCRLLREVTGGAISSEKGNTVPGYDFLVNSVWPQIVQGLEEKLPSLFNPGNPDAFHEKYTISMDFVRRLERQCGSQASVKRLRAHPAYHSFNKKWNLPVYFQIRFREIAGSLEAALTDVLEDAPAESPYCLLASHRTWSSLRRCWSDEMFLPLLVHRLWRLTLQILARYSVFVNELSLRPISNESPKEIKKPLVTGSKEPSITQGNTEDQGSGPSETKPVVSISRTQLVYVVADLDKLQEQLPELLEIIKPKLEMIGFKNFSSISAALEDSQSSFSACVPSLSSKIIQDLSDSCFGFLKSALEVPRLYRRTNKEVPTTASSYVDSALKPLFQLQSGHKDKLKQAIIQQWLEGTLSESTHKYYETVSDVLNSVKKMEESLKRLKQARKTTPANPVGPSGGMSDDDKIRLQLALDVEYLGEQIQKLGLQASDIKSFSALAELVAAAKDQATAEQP
inactive: [1] -0.029 | [2] -0.17 | [3] 0.094 | [4] 0.483 | [5] -0.094 | [7] -0.153 | [8] 0.061 | [9] 0 | [19] -0.264 | [12] -0.169 | [13] -0.006 | [14] -0.051 | [15] 0.133 | [16] -0.074 | [20] 0.245 | [18] -0.035

C15orf41 (UniProt Q9Y2V0)
UniProt Q9Y2V0, sequence (Q9Y2V0 whole entry, looked up): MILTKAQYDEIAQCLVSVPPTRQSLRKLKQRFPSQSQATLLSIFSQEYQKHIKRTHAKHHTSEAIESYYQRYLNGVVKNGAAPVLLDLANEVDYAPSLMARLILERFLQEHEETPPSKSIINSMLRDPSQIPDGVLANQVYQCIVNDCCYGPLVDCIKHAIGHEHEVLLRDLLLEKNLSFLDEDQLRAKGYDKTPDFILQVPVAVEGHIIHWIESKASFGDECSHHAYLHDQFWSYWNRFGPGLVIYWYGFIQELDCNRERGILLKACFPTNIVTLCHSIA
inactive: [1] 0.057 | [2] -0.01 | [3] 0.074 | [4] 0.023 | [5] 0.003 | [6] -0.027 | [7] 0.1 | [8] -0.004 | [9] 0.08 | [19] -0.2 | [11] -0.101 | [16] -0.097 | [20] -0.088 | [17] -0.087
active: [14] -0.357

CNN3 (UniProt Q15417)
UniProt Q15417, sequence (Q15417 whole entry, looked up): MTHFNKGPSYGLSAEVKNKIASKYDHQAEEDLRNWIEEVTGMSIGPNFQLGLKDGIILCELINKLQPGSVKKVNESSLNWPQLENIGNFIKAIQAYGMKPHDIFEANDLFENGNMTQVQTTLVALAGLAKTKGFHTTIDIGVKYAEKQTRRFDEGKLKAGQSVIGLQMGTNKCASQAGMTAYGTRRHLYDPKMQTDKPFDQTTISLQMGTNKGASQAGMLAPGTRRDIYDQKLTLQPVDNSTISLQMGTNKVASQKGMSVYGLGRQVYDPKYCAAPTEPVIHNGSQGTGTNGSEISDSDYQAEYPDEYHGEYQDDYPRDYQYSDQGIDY
inactive: [1] 0.044 | [3] 0.075 | [4] -0.066 | [5] -0.02 | [6] -0.1 | [7] 0.069 | [8] 0.15 | [10] 0.02 | [11] -0.025 | [12] -0.066 | [13] -0.056 | [14] -0.057 | [15] 0.108 | [16] 0.023 | [17] -0.107 | [18] 0.06

CHST10 (UniProt O43529)
UniProt O43529, sequence (O43529 whole entry, looked up): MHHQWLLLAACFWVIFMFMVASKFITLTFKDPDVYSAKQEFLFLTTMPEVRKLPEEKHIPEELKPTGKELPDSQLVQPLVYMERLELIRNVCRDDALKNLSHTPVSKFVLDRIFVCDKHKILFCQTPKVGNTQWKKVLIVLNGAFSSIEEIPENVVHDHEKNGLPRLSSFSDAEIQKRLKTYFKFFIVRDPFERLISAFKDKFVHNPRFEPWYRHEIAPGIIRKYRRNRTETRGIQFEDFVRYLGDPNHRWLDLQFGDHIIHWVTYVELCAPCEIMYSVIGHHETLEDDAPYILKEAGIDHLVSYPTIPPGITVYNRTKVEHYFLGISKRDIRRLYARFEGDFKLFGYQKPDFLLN
inactive: [1] 0.235 | [2] -0.206 | [3] 0.014 | [4] 0.009 | [6] 0.087 | [7] -0.037 | [9] 0.015 | [19] -0.009 | [10] -0.036 | [11] 0.052 | [12] 0.092 | [13] -0.081 | [15] 0.104 | [16] 0.071 | [20] -0.09 | [17] 0.05 | [18] 0.064

C6orf120 (UniProt Q7Z4R8)
UniProt Q7Z4R8, sequence (Q7Z4R8 whole entry, looked up): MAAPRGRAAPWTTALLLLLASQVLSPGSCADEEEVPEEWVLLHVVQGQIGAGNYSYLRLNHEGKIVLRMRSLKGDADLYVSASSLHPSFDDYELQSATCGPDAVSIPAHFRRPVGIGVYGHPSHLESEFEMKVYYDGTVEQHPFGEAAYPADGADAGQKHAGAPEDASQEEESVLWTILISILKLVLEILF
inactive: [1] 0.069 | [2] -0.04 | [5] -0.052 | [7] -0.032 | [8] 0.113 | [9] 0.134 | [19] -0.07 | [10] -0.145 | [12] -0.045 | [13] 0.044 | [14] 0.029 | [15] -0.048 | [20] -0.032 | [17] 0.026

CEP128 (UniProt Q6ZU80)
UniProt Q6ZU80, sequence (Q6ZU80 whole entry, looked up): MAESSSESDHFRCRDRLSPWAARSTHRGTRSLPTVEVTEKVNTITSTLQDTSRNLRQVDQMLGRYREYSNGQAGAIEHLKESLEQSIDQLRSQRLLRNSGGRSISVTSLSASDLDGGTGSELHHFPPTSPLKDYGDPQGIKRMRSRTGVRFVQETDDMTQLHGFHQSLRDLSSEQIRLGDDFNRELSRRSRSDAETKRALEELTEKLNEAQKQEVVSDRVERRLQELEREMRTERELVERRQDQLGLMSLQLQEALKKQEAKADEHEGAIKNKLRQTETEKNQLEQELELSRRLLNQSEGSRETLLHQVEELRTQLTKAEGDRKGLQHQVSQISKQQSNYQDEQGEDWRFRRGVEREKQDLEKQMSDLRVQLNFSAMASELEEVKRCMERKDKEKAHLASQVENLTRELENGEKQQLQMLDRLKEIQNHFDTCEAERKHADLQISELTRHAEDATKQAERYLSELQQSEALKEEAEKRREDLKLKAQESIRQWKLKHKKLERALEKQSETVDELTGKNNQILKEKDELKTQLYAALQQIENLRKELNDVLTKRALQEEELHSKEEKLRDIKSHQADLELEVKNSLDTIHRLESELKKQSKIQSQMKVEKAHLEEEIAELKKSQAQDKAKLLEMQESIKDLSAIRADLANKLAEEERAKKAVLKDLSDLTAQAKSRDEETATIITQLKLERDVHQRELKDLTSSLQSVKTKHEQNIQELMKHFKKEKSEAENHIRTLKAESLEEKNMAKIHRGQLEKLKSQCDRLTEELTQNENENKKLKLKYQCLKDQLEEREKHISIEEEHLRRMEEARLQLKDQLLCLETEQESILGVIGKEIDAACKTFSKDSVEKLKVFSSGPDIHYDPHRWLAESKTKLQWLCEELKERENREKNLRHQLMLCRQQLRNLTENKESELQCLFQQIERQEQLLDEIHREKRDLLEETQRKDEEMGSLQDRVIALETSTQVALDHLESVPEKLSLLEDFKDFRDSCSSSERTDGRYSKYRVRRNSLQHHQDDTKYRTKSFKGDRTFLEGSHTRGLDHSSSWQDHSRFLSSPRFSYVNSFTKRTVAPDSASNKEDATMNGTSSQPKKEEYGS
inactive: [1] 0.093 | [2] 0.056 | [4] 0.157 | [5] 0.183 | [7] 0.041 | [8] -0.07 | [9] 0.102 | [10] -0.186 | [14] 0.046 | [16] -0.026 | [17] -0.016 | [18] 0.143

C22orf39 (UniProt Q6P5X5)
UniProt Q6P5X5, sequence (Q6P5X5 whole entry, looked up): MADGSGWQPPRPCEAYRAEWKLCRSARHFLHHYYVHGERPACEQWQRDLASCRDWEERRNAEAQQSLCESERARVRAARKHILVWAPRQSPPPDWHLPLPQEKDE
inactive: [1] 0.075 | [2] -0.303 | [3] 0.06 | [4] -0.057 | [5] 0 | [7] 0.096 | [8] -0.135 | [9] 0.072 | [19] -0.207 | [10] -0.04 | [12] -0.07 | [13] 0.038 | [14] -0.232 | [15] -0.12 | [16] -0.036 | [20] 0.031 | [17] -0.071 | [18] 0.031

COX7C (UniProt P15954)
UniProt P15954, sequence (P15954 whole entry, looked up): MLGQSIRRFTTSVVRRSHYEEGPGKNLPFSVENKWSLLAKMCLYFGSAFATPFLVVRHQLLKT
inactive: [1] 0.025 | [2] 0.147 | [3] 0.028 | [5] -0.04 | [6] 0.043 | [7] -0.015 | [8] -0.114 | [9] -0.072 | [19] -0.096 | [10] -0.066 | [11] -0.077 | [12] 0.148 | [13] -0.041 | [14] 0.073 | [15] -0.158 | [20] 0.366 | [17] 0.105 | [18] 0.112

Source: the supplement of paper PMC10849652
